Compound activity from PubChem BioAssay.
PGK inhibitor: T. brucei PGK inhibition | P07378 | PGK/GAPDH coupled, Kinase-Glo luminescence, 60 min | Potency, µM (titrated, usually from 57.5 µM), inactives show at the highest dose activity change, negative = inhibition, hits mostly inhibitors | 0.043% of 380,000 active; also: potency is read from the fitted curve at half-maximal effect; % is scaled to controls: 0 for no effect and ±100 for the full control effect; nearly all actives have a fitted effect of over 60% in size
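Recombinant glycosomal PGK reaction used 1,3-bisphosphoglycerate generated in-well by GAPDH (100nM final) in 100mM TEA pH 7.6, 5mM MgCl2, 0.01% Tween-20. After 60 minutes at room temperature, ATP was read by Kinase-Glo Plus luminescence end-point.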
Pol beta inh-1: DNA polymerase beta (human) inhibition; Potency, µM (titrated, usually from 114 µM), inactives show at the highest dose activity change, negative = inhibition, most hits filed as inhibitors; Pol beta primer extension/strand displacement, fluorescence kinetic; AID 485314; 1.3% of 340,000 active; P06746; also: potency is read from the fitted curve at half-maximal effect; % is scaled to controls: 0 for no effect and ±100 for the full control effect
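Human Pol beta at 10 nM; strand-displacement substrate 50 nM final. Compound exposure 15 min at room temperature before start, reaction 10 min at room temperature.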
FEN1 inh: blocks human flap endonuclease 1. P39748. Recombinant FEN1 flap cleavage, fluorescence, 15 min. Potency, µM (series often up to 114 µM), for the others: at the top dose activity change, negative = inhibition, actives largely listed as inhibitors. 0.35% of 390,000 active; also: potency is read from the fitted curve at half-maximal effect; % is scaled to controls: 0 for no effect and ±100 for the full control effect; nearly all actives have a fitted effect of over 65% in size
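Quantitative HTS format: each compound was titrated, incubated with 10 nM nuclease for 15 min at room temperature, then challenged with flap substrate at 50 nM final. Signal change over 15 min gave concentration–effect curves.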
POLI inh: blocks human DNA polymerase iota activity; 1% of 390,000 active; Potency, µM (series often up to 115 µM), for the others: top-dose activity, negative = inhibition, hits mostly inhibitors; Pol iota fluorescent replication assay, 10 min; Q9UNA4; AID 588590; also: potency is read from the fitted curve at half-maximal effect
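Pol iota at 10 nM preincubated 15 min with compounds at room temperature; reaction started with fluorescent substrate, 50 nM final. Fluorescence read kinetically at 0 and 10 min; buffer-only wells as negative control.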
Pol kappa inh: DNA polymerase kappa (human) inhibition; Q9UBT6; purified Pol kappa, fluorescent DNA synthesis assay, 10 min; Potency, µM (titrated, usually from 107 µM), for the others: at the highest dose activity, negative = inhibition, most hits filed as inhibitors; 0.53% of 400,000 active; also: potency is read from the fitted curve at half-maximal effect; % is scaled to controls: 0 for no effect and ±100 for the full control effect
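50 nM final substrate added after 15 min RT preincubation of 10 nM Pol kappa with compound; fluorescence read at 0 and 10 min.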
Pol eta inh: inhibitors of human DNA polymerase eta | recombinant Pol eta, fluorescent DNA replication assay | Potency, µM (top dose mostly 114 µM), without a hit: at the top dose activity change, negative = inhibition, hits mostly inhibitors | 1.2% of 390,000 active | AID 588591; also: potency is read from the fitted curve at half-maximal effect; % is scaled to controls: 0 for no effect and ±100 for the full control effect
Target sequence (Q9Y253 whole entry, looked up): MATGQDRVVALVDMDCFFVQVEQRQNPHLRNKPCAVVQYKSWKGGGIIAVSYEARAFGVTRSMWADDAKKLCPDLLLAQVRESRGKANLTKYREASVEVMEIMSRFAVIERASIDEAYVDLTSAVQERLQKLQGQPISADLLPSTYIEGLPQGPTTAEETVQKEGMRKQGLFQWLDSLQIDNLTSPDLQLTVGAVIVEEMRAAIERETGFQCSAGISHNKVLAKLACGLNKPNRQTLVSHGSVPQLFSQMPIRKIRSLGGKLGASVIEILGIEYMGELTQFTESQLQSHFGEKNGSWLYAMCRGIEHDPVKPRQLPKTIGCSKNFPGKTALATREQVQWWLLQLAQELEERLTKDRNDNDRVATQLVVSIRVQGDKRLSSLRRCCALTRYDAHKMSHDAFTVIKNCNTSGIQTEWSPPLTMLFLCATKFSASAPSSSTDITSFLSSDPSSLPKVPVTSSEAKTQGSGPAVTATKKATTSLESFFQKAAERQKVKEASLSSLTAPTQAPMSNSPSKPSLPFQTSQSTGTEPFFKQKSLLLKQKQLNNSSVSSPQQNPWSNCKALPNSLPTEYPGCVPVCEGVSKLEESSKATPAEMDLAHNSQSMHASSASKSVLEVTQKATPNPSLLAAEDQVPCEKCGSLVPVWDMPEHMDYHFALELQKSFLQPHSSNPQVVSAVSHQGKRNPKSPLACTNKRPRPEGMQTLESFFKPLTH
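Pol eta at 10 nM preincubated with compounds 15 min at room temperature; reaction started with fluorescent substrate (50 nM final) and read kinetically at 0 and 10 min.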
Pol beta inh-2: Inhibitors of human DNA polymerase beta, hit validation | 87% of 250 active | AID 540280 | Potency, µM, most hits filed as inhibitors | shares compounds with Pol beta inh-1 | Pol beta primer extension/strand displacement, fluorescence kinetic; calls by dose curve; also: potency is read from the fitted curve at half-maximal effect
Klenow counter: Klenow polymerase inhibition, pol beta selectivity check; shares compounds with Pol beta inh-1; 250 tested, under 10 active; activity change, negative = inhibition, % at 57.1 µM; Klenow exo- polymerase counter-screen, fluorescent DNA substrate
HIV RT inh: counter-screen for DNA polymerase beta inhibitors: HIV-1 RT inhibition; shares compounds with Pol beta inh-1; HIV-1 RT polymerase activity, counter-screen; activity % (negative = inhibition, positive = activation), % at 57.1 µM; 250 tested, under 10 active
POLB inh gel: validation of human DNA polymerase beta inhibitors | shares compounds with Pol beta inh-1 | radiolabeled primer extension gel assay, phosphorimager | inhibition, % at 10 µM | 91% of 110 active | AID 540325;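 active = inhibition at 10 µM of 30% or more; inconclusive = no clear call, values can overlap the other calls; inactive = inhibition at 10 µM under 30%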
* = called active by the depositor; i = inactive; ? = inconclusive; nt = no result shown; [ ] = dose if it differs, or a comment. Hits are enriched below; roughly 2.4% of the tested compounds scored in any of these assays. Unless noted, calls follow the shape of the dose curve; as a rule, active = well fitted curve in the direction sought with a large enough effect; inconclusive = small, poorly fitted or top-dose-only effect, or another doubt; inactive = no such curve, though single readings can be large; an effect the other way counts as inactive or inconclusive.

SMILES | PGK inhibitor | Pol beta inh-1 | FEN1 inh | POLI inh | Pol kappa inh | Pol eta inh | Pol beta inh-2 | Klenow counter | HIV RT inh | others
CC1CCN(S(=O)(=O)c2ccc(NC(=O)Cn3nnc(-c4ccccc4F)n3)cc2)CC1 | -4% | 16µM* | -13% | 50µM* | ? | ? | 35* | -22 | 27
COc1ccc(-c2nn(C)c3sc(C(=O)NCc4ccco4)cc23)cc1OC | 6% | 13µM* | 16% | ? | -15% | ? | 14* | -5 | 26
Cc1c2cnn(CC(=O)Nc3c(F)c(F)cc(F)c3F)c(=O)c2c(C)n1Cc1ccc(F)cc1 | nt | 8.9µM* | nt | nt | nt | nt | 25* | -33 | -6 | POLB inh gel=100*
CCOc1ccc(NC(=O)CCCn2c(C)c3cnn(-c4ccccc4)c(=O)c3c2C)cc1 | i | 6% | 13% | -2% | -8% | -10% | nt | nt | nt
Nc1c(C(=O)NCC2CCCO2)sc2nc3c(c(-c4ccco4)c12)CC/C3=C\c1ccco1 (stereo unspecified) | ? | 2.8µM* | 3.2µM* | 0.79µM* | 0.71µM* | 0.71µM* | 11* | -7 | -5
COc1cc2nc(N3CCOCC3)nc(NC3CCN(Cc4ccccc4)CC3)c2cc1OC | nt | nt | -10% | 20% | 2% | nt | nt | nt | nt
COc1ccc(-n2ncc3c(NC(C)(C)CO)ncnc32)cc1 | -14% | 2% | 7% | 20% | -5%[60.1 µM] | -1% | nt | nt | nt
O=C(COC(=O)C1CC1)Nc1ncc(C(F)(F)F)cc1Cl | 0% | 0% | -2% | 57% | 2% | 0% | nt | nt | nt
O=C(Nc1nc2ccc(F)cc2s1)C1CCN(S(=O)(=O)c2cc([N+](=O)[O-])ccc2Cl)CC1 | -4% | 8.9µM* | 11% | ? | -19% | ? | 28* | -26 | -4 | POLB inh gel=100*
CC1(OC(=O)c2cccs2)C(=O)C=C2C=C3CCCN3C=C2C1=O (stereo unspecified) | ? | 14µM* | ? | 4.5µM* | 11µM* | 22µM* | 28* | 9 | 21
CC(C)COC(=O)c1cc(-c2ccc(/C=N/n3cnnc3)o2)ccc1Cl | -7% | ? | -7% | 25% | -28% | 3% | nt | nt | nt
COc1ccc(OC)c(-c2nnc3n(Cc4ccc(C)cc4)c(=O)c4ccccc4n23)c1 | -21% | 1% | 19% | 15% | 3% | ? | nt | nt | nt
Cc1cc(C)nc(SCC(=O)c2ccc(O)c(O)c2)n1 | -10% | 4.5µM* | -4% | ? | ? | 16µM* | 32* | -32 | 20 | POLB inh gel=42*
O=C(COC(=O)C1CCN(S(=O)(=O)c2cc([N+](=O)[O-])ccc2Cl)CC1)Nc1ncc(Cl)cc1Cl | ? | 8.9µM* | -18% | ? | 79µM* | 8.9µM* | 28* | -11 | -23 | POLB inh gel=86*
Cc1cc2oc(=O)cc(-c3cc4ccccc4o3)c2cc1O | -15% | 0.25µM* | -24% | -103% | ? | ? | 16* | -24 | 17
COc1ccc(Cl)cc1NC(=O)C(C)n1nnc2sc3c(c2c1=O)CCCC3 (stereo unspecified) | nt | 20% | -9% | 13% | 4% | nt | nt | nt | nt
Cc1cc(=O)c(C(=O)N[C@@H](C(=O)N[C@@H]2C(=O)N3C(C(=O)O)=C(CSc4nnnn4C)CS[C@H]23)c2ccc(O)cc2)c[nH]1 | nt | nt | nt | nt | 0%[19.4 µM] | nt | nt | nt | nt
NC(=O)c1c(NC(=O)CSc2nnc(-c3ccco3)n2-c2ccccc2)sc2c1CCC2 | -15% | 4.5µM* | ? | ? | ? | 10µM* | 13* | -16 | 14
CCOc1ccc(C(=O)NCC(c2ccc3c(c2)OCO3)N2CCN(C)CC2)cc1 (stereo unspecified) | -2% | 3% | 4% | 25% | -6%[60.1 µM] | -22% | nt | nt | nt
N#Cc1ccc(C(=O)Nc2ccc(Cl)c(-c3nc4cc(Cl)ccc4o3)c2)c(F)c1 | -3% | 1% | -12% | -8% | -16% | -7% | nt | nt | nt
COc1ccc(N=Cc2c(O)n(-c3cccc(C)n3)c(=O)c3ccccc23)c(OC)c1 | -9% | ? | 2% | 36% | -12% | ? | nt | nt | nt
Cc1cccc(Nc2nn3c(=O)c4ccccc4nc3s2)c1 | -16% | 10µM* | 0% | ? | ? | ? | 4* | -7 | 27
COc1ccc(NC(=O)c2ccc(NCCN3C(=O)CCC3=O)c([N+](=O)[O-])c2)cc1 | -7% | 13µM* | -5% | -27% | ? | ? | ? | -7 | 21 | POLB inh gel=?
CCOc1ccc(/C=C/c2nc(C#N)c(N3CCN(CC)CC3)o2)cc1 | i | 9% | -7% | 18% | 5% | -22% | nt | nt | nt
O=C(Nc1ccc2c(c1)OCO2)C1CCN(C(=O)CSc2ncnc3ccccc23)CC1 | -8% | 20µM* | -16% | ? | -29% | 79µM* | 35* | -7 | 40 | POLB inh gel=85*
SMILES | PGK inhibitor | Pol beta inh-1 | FEN1 inh | POLI inh | Pol kappa inh | Pol eta inh | Pol beta inh-2 | Klenow counter | HIV RT inh | others
O=C(O)CC/C(=N/NC(=O)c1cn(-c2ccccc2)nc1-c1ccccc1)C(=O)O | nt | 1% | 5% | 25µM* | -3% | -10% | nt | nt | nt
Cc1ccc(-c2csc(NC(=O)c3ccc(C)o3)n2)cc1 | 3% | -29% | -19% | 13% | -23% | -21% | nt | nt | nt
Cc1nc2ccc(C(=O)OC(C)C(=O)c3c(C)[nH]c4ccccc34)cc2nc1C (stereo unspecified) | nt | nt | 1% | 13% | -14% | nt | nt | nt | nt
COc1ccc(NS(=O)(=O)c2ccc(O)c(NC(=O)c3ccc(S(=O)(=O)N4CCCCCC4)cc3)c2)cc1 | -2% | 13µM* | -13% | ? | 0% | ? | 35* | -31 | -7
Cc1ccc(C(=O)NN2CC(O)=C(c3nc(-c4cccc([N+](=O)[O-])c4)cs3)C2=N)cc1 | -9% | 5µM* | -9% | ? | -10% | -9% | ? | -28 | 27
Cc1cc(C)c2cc(C#N)c(SCC(=O)NCc3ccco3)nc2c1 | 5% | 20µM* | -1% | ? | -8% | ? | 28* | -4 | 5 | POLB inh gel=86*
CCOC(=O)c1sc2nc3c(SCCC(=O)O)cc(C(=O)c4cc(OC)ccc4O)cn3c(=O)c2c1C | -15% | 2.8µM* | ? | ? | -43% | 11µM* | 6.3* | -25 | 22
Cc1ccc(F)c(C2C3C=CCCC3(C)C(=O)N2Cc2ccccc2)c1 (stereo unspecified) | nt | nt | -10% | -22% | -18% | nt | nt | nt | nt
